Hit rate of the full screen: of about 52,000 compounds, about 1,700 (3.3%) were called active. Only a selection was taken, and actives are over-represented in it overall. Unmarked numbers belong to inactive results. Cut-off read from the data, not from the text of the source: active = survival mostly below about 52% (no sharp cut-off); inactive = mostly above about 56%.
Each compound was assayed on Wild type (assay: S. aureus survival, RN4220 and DeltatarO strains – OD600, teichoic acid synthesis inhibitors, primary screen (AID 463173)). Conditions: S. aureus RN4220 wild type/DeltatarO growth, OD600, 18 h, hits give low values, screened at 18.75 µg/mL (by protocol).

SMILES	survival
Cc1ccc(N2CCN(c3cc(C)nc4c(-c5ccc(Cl)cc5)c(C)nn34)CC2C)cc1 (stereo not drawn)	14% (active)
CCOc1ccc(-c2cc(NC(=O)Nc3ccc(Cl)cc3)c(C(=O)OC)s2)cc1	88%
CN(CCCNC(=O)c1cc2c(Cl)nc3ccccc3c2s1)Cc1ccccc1	45%
Brc1ccc(-c2nc(N3CCN(c4ccccc4)CC3)c3ccccc3n2)cc1	127%
CCOc1ccc(N(C)S(=O)(=O)c2ccc3c(c2)CCCN3C(C)=O)cc1	75%
COC(=O)c1sc(NC(=O)/C=C/c2ccc(OC)c(OC)c2)c(C(=O)OC)c1C	55%
CC(C)Nc1nc2c(-c3cccc(Br)c3)nnn2c2ccccc12	74%
Cc1nc2ccccc2c(=O)n1-c1ccc(NC(=O)c2cccc([N+](=O)[O-])c2)cc1	59%
CCOC(=O)c1cccc(NC(=O)CCn2nc(C)c3c(C)n(-c4ccccc4)nc3c2=O)c1	73%
Cc1ccccc1CNC(=O)Cn1ncn2nc(-c3cccs3)cc2c1=O	120%
CC(C)c1cnc2c(c1SCC(=O)NC(C)(C)C)c(=O)n(C)c(=O)n2C	80%
Cc1c(C(=O)NCc2ccccc2Cl)sc2nc[nH]c(=O)c12	82%
CCOC(=O)N1CCC(NC(=O)c2cnn(-c3cccc(Cl)c3C)c2C2CCN(C(=O)OC(C)(C)C)CC2)CC1	-3% (active)
O=C1C(=O)N(C2CCN(C(=O)c3cccc(Cl)c3)CC2)CCN1Cc1ccc(F)cc1	77%
CCS(=O)(=O)c1ccccc1C(=O)N(Cc1cccnc1)c1nc2cc(C)c(C)cc2s1	118%
CCOCCCNC(=O)c1cnc2sc(N3CCCCCC3)nn2c1=O	68%
CCc1cccc(NC(c2ccccc2)c2nnc(-c3ccccc3F)o2)c1 (stereo not drawn)	1% (active)
Cc1cccc(N2CCN(Cc3nnc(-c4ccccc4C)o3)CC2C)c1 (stereo not drawn)	21%
CCC1CCCCN1C(=O)c1ccc2c(c1)N(Cc1cccc(Cl)c1)C(=O)c1ccccc1S2(=O)=O (stereo not drawn)	73%
Cc1ccc(S(=O)(=O)Nc2cc3c(cc2C)n(C)c(=O)c(=O)n3C)cc1	-4% (active)
NC1=NC(c2cccc(Cl)c2)n2c(nc3ccccc32)N1 (stereo not drawn)	97%
O=C(Nc1nc2c(s1)CCCCCC2)Nc1ccc(F)cc1F	-2% (active)
COc1ccc(CNc2nc(-c3ccc(Cl)cc3)cc(C(F)(F)F)n2)cc1	-4% (active)
Cc1ccccc1Nc1c(-c2ccc(Cl)cc2)nc2c(C)cccn12	73%

SMILES	survival
CCC(=O)N1CCc2cc(S(=O)(=O)NCCC(=O)Nc3cc(C)ccc3OC)ccc21	117%
Cc1ccc(Cn2c(SCC(=O)NCc3ccccc3Cl)nc3ccsc3c2=O)cc1	-6% (active)
CC(=O)c1cccc(NC(=O)c2sc(-n3nc(C)c(Cc4ccc5c(c4)OCO5)c3C)nc2C)c1	94%
CCc1ccc(OC(C)C(=O)N2CCC(c3nc4ccccc4o3)CC2)cc1 (stereo not drawn)	92%
CC1CCc2onc(C(=O)N3CCN(c4cccc(C(F)(F)F)c4)CC3)c2C1 (stereo not drawn)	10% (active)
NC(=O)c1c(NC(=O)c2noc3c2CCCC3)sc2c1CCCC2	73%
COc1ccc(NC(=O)N2CCN(c3cc(-c4noc(C)n4)ccc3C)CC2)c(OC)c1	133%
Cc1cccc(N2CCN(c3ncnc4c3nc3n4CCCCC3)CC2C)c1 (stereo not drawn)	75%
O=C(NCc1ccc2c(c1)CCN2C(=O)c1ccc(F)cc1)c1cc2ccccc2[nH]1	99%
CCn1c2c(c(=O)n3ncc(C(=O)Nc4ccc(F)c(Cl)c4)c13)CN(Cc1ccc(OC)cc1)CC2	-1% (active)
Cc1cc(=O)n(Cc2ccccc2)c2c1c(C)nn2C	-3% (active)
Cc1ccc(NC(=O)N2CCC(n3c(C)nc4cccnc43)CC2)c(Cl)c1	71%
CC1CCCCN1CCCNC(=O)c1cc(Sc2ccc(Cl)cc2)nc2ccccc12 (stereo not drawn)	78%
CCOc1ccc(-c2nnc(SCC(=O)c3ccc(Br)cc3)n2-c2ccccc2)cc1	92%
CCOC(=O)c1c(-c2ccccc2)csc1NC(=O)c1cc(-c2cccc(OC)c2)on1	72%
COc1ccc(C(=O)Nc2ccccc2-c2nc(-c3ccc(OC)cc3)no2)cc1	89%
CCc1ccc(CNC(=O)CCn2nc(C)c3c(C)n(-c4ccccc4)nc3c2=O)cc1	65%
COc1ccccc1OCCSc1ncnc2nc[nH]c12	105%
Cc1ccc(NC(=O)c2c(NC(=O)c3ccccc3)sc3c2CCC3)cc1	79%
Cc1ccccc1Cn1c(=O)n(Cc2ccc(Cl)cc2)c(=O)c2cccnc21	82%
CCCN(C(=O)Cn1c(=O)oc2cc(Cl)ccc21)c1ccc(C(C)C)cc1	8% (active)
Cc1ccc2nc(Cl)c3cc(C(=O)NCCCN(C)Cc4ccccc4)sc3c2c1	-3% (active)
COc1ccc(N2CCN(C(=O)CNS(=O)(=O)c3ccc(Br)s3)CC2)cc1	61%
Cc1cccc(NC(=O)C(=O)c2cc(C)n(-c3ccccc3)c2C)c1C	79%

SMILES	survival
Cc1ccc(Cn2c(CNC(=O)Cc3cccc([N+](=O)[O-])c3)nc3cccnc32)cc1	67%
COC(=O)c1c(NC(=O)COc2cccc(C(F)(F)F)c2)sc2c1CCCC2	72%
CCCOc1ccccc1C(=O)N1CCC(c2nc3ccccc3s2)CC1	68%
COCCN(Cc1cc2ccc(C)c(C)c2nc1Cl)C(=O)N1CCOCC1	104%
CCOCCc1nn2c(=O)cc(COC(=O)c3cccc(C)c3)nc2s1	-6% (active)
Cc1ccc(NC(=O)N2CCc3c([nH]c4ccccc34)C2c2ccccc2F)c(Cl)c1 (stereo not drawn)	82%
CCC(Sc1nc2ccccc2c2nc(CCc3c(C)n[nH]c3C)nn12)C(=O)Nc1ccccc1F (stereo not drawn)	91%
CCOc1ccc(S(=O)(=O)c2c(C(=O)c3ccc(C)c(C)c3)cnc3ccccc23)cc1	80%
COc1ccc(OC)c(-c2nc3c(C#N)c[nH]n3c2NC2CCCCC2)c1	102%
Cc1ccc(CCNC(c2ccc(F)cc2)c2nnc(-c3ccccc3Cl)o2)cc1 (stereo not drawn)	0% (active)
CCc1nn2c(=O)cc(COC(=O)c3ccc(NC(=O)C4CCCCC4)cc3)nc2s1	68%
Cc1ccccc1OCCCn1c(CCNC(=O)C2CCCCC2)nc2ccccc21	65%
CCOc1ccccc1N1CC(c2nc3ccccc3n2CCCOc2ccccc2OC)CC1=O (stereo not drawn)	79%
CSc1ccc(/C=C/c2nc3ccccc3n2S(=O)(=O)c2cccc(Cl)c2)cc1	66%
O=C1NC(=Nc2ccccc2)S/C1=C\c1ccc(C(=O)O)cc1	113%
Cc1nnc(NC(=O)CCCN2C(=O)/C(=C/c3cccs3)SC2=S)s1	107%
COc1ccc(F)cc1S(=O)(=O)Nc1cccc(-c2ccc(N3CCC(C)CC3)nn2)c1	129%
CCCCC(CC)Cn1c(Oc2ccccc2)nc2c1c(=O)n(C)c(=O)n2C (stereo not drawn)	-2% (active)
Cc1ccc(C(C)C)c(OCCCn2c(=O)oc3ccc(C)cc32)c1	-10% (active)
CC(C(=O)Nc1ccc(F)c(Cl)c1)N1Cc2ccccc2C1=O (stereo not drawn)	0% (active)
Cc1ccc(Cl)cc1N1CCN(C(=O)c2cn(C3CCCCC3)c(=O)c3c2c2ccccc2n3C)CC1	76%
CN(C)CCCN(C(=O)c1cccs1)c1nc2ccc(F)cc2s1	76%
CCOc1ccc(C2CC(=O)c3c([nH]c(C(=O)OC4CCCCCC4)c3C)C2)cc1 (stereo not drawn)	79%
CCn1c(=NC(=O)c2ccc(S(=O)(=O)N3CCCCC3)cc2)sc2cccc(OC)c21	68%

SMILES	survival
CCOC(=O)C(Cc1ccccc1)N1C(=O)c2ccccc2C1=O (stereo not drawn)	104%
CC(C)CCNC(=O)Cn1cc(S(=O)(=O)Cc2ccc(F)cc2)c2ccccc21	91%
CC1(C)NC(=O)N(CC(O)CN2C(=O)NC(C)(C)C2=O)C1=O	117%
C=CCN1C(=O)C(C)(C)N(C(C)=O)c2ccccc21	121%
CCc1ccc(CNC(=O)c2cc3c(s2)-c2ccccc2OC3)cc1	95%
N#Cc1ccc(S(=O)(=O)N2CCC(Oc3cccc(C(F)(F)F)c3)CC2)cc1	84%
Cc1ccc2c(=O)cc(C(=O)Nc3nc4ccc(Cl)cc4s3)oc2c1	65%
COc1ccc(C2=NS(=O)(=O)N(C)C(C(=O)NCc3ccccc3)=C2)cc1OC	102%
CCOc1ccc(-c2ncnn2-c2sc3c(c2C#N)CCCCC3)cc1	3% (active)
Cc1ccccc1N(C)S(=O)(=O)c1nnc(NC(=O)c2ccccc2F)s1	33%
CCCCN(C)CC(O)Cn1cc(/C=C/C(=O)c2ccc(OC)c(OC)c2)c2ccccc21 (stereo not drawn)	87%
Cc1c(C(=O)Nc2ccccc2Br)oc2ccc(S(=O)(=O)N3CCOCC3)cc12	113%
CCCCn1cnc2cc(NCc3ccc(OCC)cc3)ccc21	4% (active)
Oc1ccc(NCc2ccccc2OCc2ccccc2)cc1	100%
COC(=O)c1sccc1S(=O)(=O)N(CC(=O)NCc1ccc(F)cc1)c1ccc(C)c(C)c1	76%
COc1ccc(C(=O)NCCn2cc(SCc3cccc(F)c3)c3ccccc32)cc1OC	68%
Cc1cccn2c(=O)cc(COc3cccc(NC(=O)c4ccccc4F)c3)nc12	-6% (active)
CCOC(=O)c1ccc(CNS(=O)(=O)c2c(C)ccc3nsnc23)o1	105%
O=C(NCc1ccc(F)cc1)c1ccc2oc(=O)n(Cc3ccccc3)c2c1	-4% (active)
O=C(NCc1ccccc1)c1nc[nH]c1C(=O)NCc1ccccc1	123%
Cn1nnnc1SCCNCc1ccc(OCc2ccc(Cl)cc2)cc1	68%
